Assay results taken from PubChem BioAssay (EPA / NIEHS).
Values joined by “and” are separate entries in the source; they are usually repeats but may differ in a detail not shown here. Equal values may be shown once. The source holds several records for some structures; these can differ, active in one and inactive in another. Active and inactive are the calls of the source. The calls were made as follows: active = hit-call score of the fitted dose curve at least 0.9, where 1 is the maximum; inactive = score below 0.9.

Columns and labels:
[1] = ATG_PXRE_CIS: Attagene CIS-FACTORIAL HepG2 Assay for human Pregnane X Receptor Element (PXRE) (AID 2282957); conditions: HepG2 Attagene CIS-FACTORIAL PXRE reporter, mRNA; actives raise or lower the signal
In short: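 HepG2 cells transiently transfected with cis-element-driven multiplexed reporter units; after 24 h chemical exposure, reporter mRNA measured by RT-PCR, 6-FAM labelling, HpaI digestion and capillary electrophoresis. Bidirectional fitting relative to DMSO.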

[2] = ATG_PPRE_CIS: Attagene CIS-FACTORIAL HepG2 Assay for human Peroxisome Proliferator-activated Response Element (PPRE) (AID 2282958); conditions: HepG2 PPRE cis-element reporter, Attagene transcription factor profiling; actives raise or lower the signal
In short: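 Endogenous PPRE-driven transcription is measured in HepG2 cells carrying transfected multi-reporter constructs. Reporter transcripts are quantified by RT-PCR, HpaI digestion and capillary electrophoresis 24 h after dosing. DMSO baseline, bidirectional fit.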

[3] = ATG_RORE_CIS: Attagene CIS-FACTORIAL HepG2 Assay for human RAR-related Orphan Receptor Element (RORE) (AID 2282959); conditions: HepG2 Attagene cis-factorial RORE reporter, mRNA; actives raise or lower the signal
In short: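 RORE reporter transcripts reflecting endogenous factor activity were read after 24 h compound exposure of transfected HepG2 cells, using reverse transcription, PCR, fluorescent labelling and capillary electrophoresis sizing. Gain or loss fitted against DMSO.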

[4] = ATG_Sox_CIS: Attagene CIS-FACTORIAL HepG2 Assay for human SRY-box transcription factor (SOX) (AID 2282960); conditions: HepG2 Attagene cis-factorial SOX reporter, mRNA; actives raise or lower the signal
In short: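 Reporter transcripts, measured by RT-PCR and capillary electrophoresis of labelled fragments, report endogenous SOX transcription factor activity. Transiently transfected human HepG2 cells receive chemical for 24 h; changes in either direction are fitted relative to DMSO.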

[5] = molecular target: Transcription factor Sp1 (Homo sapiens) (UniProt P08047); assay: ATG_Sp1_CIS: Attagene CIS-FACTORIAL HepG2 Assay for human Specificity Protein 1 (Sp1) (AID 2282961); conditions: HepG2 Sp1 cis-reporter transcription, actives raise or lower the signal
In short: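 Read-out is reporter transcript level, measured by RT-PCR and fluorescent capillary electrophoresis after 24 h chemical treatment. System: transiently transfected HepG2 cells reporting endogenous transcription factor activity; gain or loss fitted against DMSO baseline.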

[6] = ATG_SREBP_CIS: Attagene CIS-FACTORIAL HepG2 Assay for human Sterol Regulatory Element Binding (SREBP) (AID 2282962); conditions: HepG2 Attagene cis-factorial SREBP reporter, mRNA; actives raise or lower the signal
In short: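 HepG2 cells transiently transfected with multiplexed cis-promoter reporter units sensing endogenous transcription factors; reporter mRNA measured 24 h after dosing by RT-PCR, 6-FAM labeling, HpaI digestion and capillary electrophoresis. Bidirectional fit versus DMSO.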

[7] = molecular target: Signal transducer and activator of transcription 3 (Homo sapiens) (UniProt P40763); assay: ATG_STAT3_CIS: Attagene CIS-FACTORIAL HepG2 Assay for human Signal Transducer and Activator of Transcription 3 (STAT3) (AID 2282963); conditions: HepG2, Attagene cis-factorial STAT3 reporter transcription; actives raise or lower the signal
In short: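 Transcript-level reporter assay. HepG2 transient MRTU transfection, 24 h exposure, fluorescence detection after RT-PCR and CE; DMSO baseline.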

[8] = ATG_TA_CIS: Attagene CIS-FACTORIAL HepG2 Assay for human TA Basal Promoter (AID 2282964); conditions: HepG2 Attagene CIS-factorial TA basal promoter reporter; actives raise or lower the signal
In short: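 Background-control readout: TA basal promoter reporter mRNA, fitted in both directions relative to DMSO. Measured by RT-PCR and capillary electrophoresis 24 hours after treating HepG2 human liver cells transiently carrying multiplexed cis-regulated reporter constructs.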

[9] = ATG_TCF_b_cat_CIS: Attagene CIS-FACTORIAL HepG2 Assay for human T-Cell-Factor with beta-catenin (TCF/b-cat) (AID 2282965); conditions: HepG2 TCF/beta-catenin cis-reporter transcription, actives raise or lower the signal
In short: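 HepG2 cells transiently transfected with multiple cis-promoter-regulated reporter transcription units, so endogenous transcription factor activity is measured. Reporter mRNA read 24 hours after dosing by RT-PCR, fluorescent labelling and capillary electrophoresis; bidirectional fitting against DMSO.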

[10] = ATG_TAL_CIS: Attagene CIS-FACTORIAL HepG2 Assay for human TAL Basal Promoter (AID 2282966); conditions: HepG2 Attagene cis-factorial TAL promoter reporter; actives raise or lower the signal;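 also: background control endpoint measuring basal TAL promoter reporter mRNA not a specific factor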
In short: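 HepG2 cells transiently transfected with multiplexed cis-promoter reporter units, dosed 24 h. Reporter mRNA quantified by RT-PCR, 6-FAM labelling, HpaI digestion and capillary electrophoresis; TAL basal promoter serves as background control, fitted bidirectionally versus DMSO.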

Sequence of Transcription factor Sp1 (Homo sapiens) (P08047 whole entry, looked up): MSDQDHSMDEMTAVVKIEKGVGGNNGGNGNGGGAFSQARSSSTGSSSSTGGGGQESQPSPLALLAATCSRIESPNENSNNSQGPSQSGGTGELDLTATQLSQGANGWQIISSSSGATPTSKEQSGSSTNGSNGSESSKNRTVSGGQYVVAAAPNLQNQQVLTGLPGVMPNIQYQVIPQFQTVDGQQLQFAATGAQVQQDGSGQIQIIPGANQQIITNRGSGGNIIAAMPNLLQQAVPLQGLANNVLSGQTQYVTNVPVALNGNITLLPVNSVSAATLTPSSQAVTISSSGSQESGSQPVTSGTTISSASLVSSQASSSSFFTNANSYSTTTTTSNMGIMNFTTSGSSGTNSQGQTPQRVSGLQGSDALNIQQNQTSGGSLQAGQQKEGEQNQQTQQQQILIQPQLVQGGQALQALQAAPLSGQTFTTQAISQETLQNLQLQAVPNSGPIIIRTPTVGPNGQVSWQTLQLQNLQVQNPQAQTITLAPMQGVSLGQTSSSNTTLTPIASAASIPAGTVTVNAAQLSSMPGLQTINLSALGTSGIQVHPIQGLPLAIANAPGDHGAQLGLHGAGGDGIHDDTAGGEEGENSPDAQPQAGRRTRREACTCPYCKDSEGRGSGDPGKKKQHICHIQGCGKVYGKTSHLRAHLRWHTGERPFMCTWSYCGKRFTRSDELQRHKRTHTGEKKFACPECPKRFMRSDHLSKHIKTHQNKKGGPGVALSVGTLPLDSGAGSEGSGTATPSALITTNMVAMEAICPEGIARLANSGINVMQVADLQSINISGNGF
Sequence of Signal transducer and activator of transcription 3 (Homo sapiens) (P40763 whole entry, looked up): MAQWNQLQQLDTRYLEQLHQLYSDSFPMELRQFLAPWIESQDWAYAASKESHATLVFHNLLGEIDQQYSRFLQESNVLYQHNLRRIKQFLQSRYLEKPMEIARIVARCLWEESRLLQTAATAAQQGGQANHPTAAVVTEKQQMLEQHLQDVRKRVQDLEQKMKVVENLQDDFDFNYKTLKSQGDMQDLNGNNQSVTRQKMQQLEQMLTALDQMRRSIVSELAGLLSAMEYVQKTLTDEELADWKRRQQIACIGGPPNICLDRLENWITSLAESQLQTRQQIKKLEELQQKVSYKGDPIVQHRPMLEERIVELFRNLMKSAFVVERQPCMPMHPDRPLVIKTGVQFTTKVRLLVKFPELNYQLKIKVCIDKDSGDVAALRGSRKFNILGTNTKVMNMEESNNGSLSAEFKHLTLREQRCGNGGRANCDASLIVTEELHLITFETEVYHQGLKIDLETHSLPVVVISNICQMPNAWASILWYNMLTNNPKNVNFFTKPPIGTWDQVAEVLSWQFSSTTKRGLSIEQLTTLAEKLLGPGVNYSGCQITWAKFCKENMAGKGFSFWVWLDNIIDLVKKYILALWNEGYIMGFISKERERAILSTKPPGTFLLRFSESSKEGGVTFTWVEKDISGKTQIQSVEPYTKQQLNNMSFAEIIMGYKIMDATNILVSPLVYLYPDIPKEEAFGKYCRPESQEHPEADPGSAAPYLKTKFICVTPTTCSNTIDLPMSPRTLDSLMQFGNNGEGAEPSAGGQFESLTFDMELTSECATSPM

Row | SMILES | AC50 [1] | outcome [2] | outcome [3] | outcome [4] | outcome [5] | outcome [6] | outcome [7] | outcome [8] | outcome [9] | outcome [10] | AC50 [3] | AC50 [8] | AC50 [9] | AC50 [10] | AC50 [6] | outcome [1] | AC50 [2] | AC50 [5] | AC50 [4]
1 | COCN(COC)c1nc(N(COC)COC)nc(N(COC)COC)n1 | 45.3 µM (active) | inactive | inactive | inactive | inactive | inactive | inactive | inactive | inactive | inactive |  |  |  |  |  |  |  |  | 
2 | Clc1ccc(Nc2nnc(Cc3ccncc3)c3ccccc23)cc1 | 1.45 µM (active) | inactive |  | inactive | inactive | inactive | inactive |  |  |  | 15.8 µM (active) | 23.2 µM (active) | 11 µM (active) | 11.2 µM (active) |  |  |  |  | 
3 | CC(C)(C)c1ccc(O)c(O)c1 | 2.45 µM (active) [middle of 5 runs] | inactive | inactive | inactive | inactive | inactive | inactive | inactive | inactive | inactive | 45.8 µM (active) and 27.9 µM (active) and 54.2 µM (active) |  |  |  | 57.1 µM (active) |  |  |  | 
4 | O=C(c1cc(O)c(O)c(O)c1)c1ccc(O)c(O)c1O |  | inactive | inactive | inactive | inactive | inactive | inactive | inactive | inactive | inactive |  |  |  |  |  | inactive |  |  | 
5 | CC1CCC(C(=O)O)CC1 (centres undefined) |  | inactive | inactive | inactive | inactive | inactive | inactive | inactive | inactive | inactive |  |  |  |  |  | inactive |  |  | 
6 | Cc1cc(C(C)(C)C)c(O)c(C(C)(C)C)c1 | 8.81 µM (active) and 603 nM (active) | inactive |  | inactive |  |  | inactive | inactive | inactive | inactive |  |  |  |  |  |  | 11.9 µM (active) | 52.3 µM (active) and 97 µM (active) | 
7 | O=C(CC(=O)C(F)(F)C(F)(F)C(F)(F)F)c1cccs1 | 12.9 µM (active) and 12.8 µM (active) |  | inactive | inactive | inactive |  |  | inactive | inactive |  | 15.6 µM (active) |  |  | 81 µM (active) and 34.2 µM (active) | 16.2 µM (active) and 80.3 µM (active) |  | 8.07 µM (active) and 26.2 µM (active) | 39.6 µM (active) | 
8 | C=CC(C)(CCC=C(C)C)OC(C)=O (centres undefined) | 22.8 µM (active) | inactive | inactive | inactive | inactive | inactive | inactive | inactive | inactive | inactive |  |  |  |  |  |  |  |  | 
9 | O=C1NS(=O)(=O)c2ccccc21 | 55.9 µM (active) | inactive | inactive | inactive | inactive | inactive | inactive | inactive | inactive | inactive |  |  |  |  |  | inactive |  |  | 
10 | COC(=O)CC(C(C)=O)C(=O)OC (centres undefined) |  | inactive | inactive | inactive | inactive | inactive | inactive | inactive | inactive | inactive |  |  |  |  |  | inactive |  |  | 
11 | Nc1ccn([C@@H]2O[C@H](CO)[C@@H](O)C2O)c(=O)n1 (some centres undefined) |  | inactive | inactive | inactive | inactive | inactive | inactive | inactive | inactive | inactive |  |  |  |  |  | inactive |  |  | 
12 | O=C(O)C(F)(F)OC(F)(F)C(F)(F)OC(F)(F)C(F)(F)OC(F)(F)C(F)(F)C(F)(F)C(F)(F)F | 11.1 µM (active) and 4.38 µM (active) |  |  | inactive | inactive | inactive | inactive | inactive |  | inactive | 45.4 µM (active) and 21.6 µM (active) |  | 25.9 µM (active) and 24.4 µM (active) |  |  |  | 13.1 µM (active) and 22.1 µM (active) | 31.8 µM (active) | 37.3 µM (active)
13 | CCCCCCCCCCCC | 4.16 µM (active) |  | inactive | inactive | inactive |  | inactive | inactive | inactive | inactive |  |  |  |  |  | inactive |  |  | 
14 | O=c1cc(-c2ccccc2)oc2ccc3ccccc3c12 | 1.08 µM (active) and 2.24 µM (active) | inactive | inactive | inactive | inactive | inactive | inactive | inactive | inactive | inactive |  |  |  |  |  |  |  |  | 
15 | CC(=O)Nc1ccc(O)cc1 |  | inactive | inactive | inactive | inactive | inactive | inactive | inactive | inactive | inactive |  |  |  |  |  | inactive |  |  | 
16 | CCOC=C(C(=O)OCC)C(=O)OCC | 27.6 µM (active) | inactive | inactive | inactive | inactive | inactive | inactive | inactive | inactive | inactive |  |  |  |  |  |  |  |  | 
17 | FC(F)(F)N1C(F)(F)C(F)(F)OC(F)(F)C1(F)F |  | inactive | inactive | inactive | inactive | inactive | inactive | inactive | inactive | inactive |  |  |  |  |  | inactive |  |  | 
18 | FC1(F)C=CC(F)(F)C1(F)F |  | inactive | inactive | inactive | inactive | inactive | inactive | inactive | inactive | inactive |  |  |  |  |  | inactive |  |  | 
19 | CC(O)COc1ccccc1 (centres undefined) | 59.5 µM (active) | inactive | inactive | inactive | inactive | inactive | inactive |  | inactive | inactive |  |  |  |  |  | inactive |  |  | 
20 | O=C1c2ccccc2C(=O)c2c(O)c(O)cc(O)c21 | 26.6 µM (active) | inactive | inactive | inactive | inactive | inactive | inactive | inactive | inactive | inactive |  |  |  |  |  |  |  |  | 
